The panel holds about 83,000 compounds, 20% with a hit somewhere; the sample as a whole holds those more often.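 The test compound was applied at a single concentration to cells in 96-well plates for 48 hours, and percent growth was recorded.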 Active and inactive are the calls of the source. The calls were made as follows: active = growth percent below 10; inactive = the rest.
Key:
Assay in all cases: NCI-60 one-dose screen, 48 h (100 = growth as untreated, 0 = no growth, -100 = all killed)
Conditions in all cases: 10 µM unless noted
SR leukemia = test system: SR leukemia
RPMI-8226 leukemia = test system: RPMI-8226 leukemia
OVCAR-8 ovarian = test system: OVCAR-8 ovarian
OVCAR-5 ovarian = test system: OVCAR-5 ovarian
OVCAR-4 ovarian = test system: OVCAR-4 ovarian
SK-OV-3 ovarian = test system: SK-OV-3 ovarian
IGROV1 ovarian = test system: IGROV1 ovarian
OVCAR-3 ovarian = test system: OVCAR-3 ovarian
HS 578T breast = test system: HS 578T breast
NCI/ADR-RES ovarian = test system: NCI/ADR-RES ovarian
T-47D breast = test system: T-47D breast
BT-549 breast = test system: BT-549 breast
MDA-MB-435 melanoma = test system: MDA-MB-435 melanoma
SW-620 colon = test system: SW-620 colon
MCF7 breast = test system: MCF7 breast
HCT-116 colon = test system: HCT-116 colon
HCC-2998 colon = test system: HCC-2998 colon
KM12 colon = test system: KM12 colon

Measured: growth

COc1cc(-c2nc3occn3c2-c2ccnc(NCCCNS(=O)(=O)c3ccccc3)n2)ccc1F
inactive: SR leukemia 56.4% | OVCAR-8 ovarian 21.9% | OVCAR-5 ovarian 111% | OVCAR-4 ovarian 33% | SK-OV-3 ovarian 59.2% | IGROV1 ovarian 49.8% | OVCAR-3 ovarian 66.2% | HS 578T breast 75.6% | NCI/ADR-RES ovarian 20.5% | BT-549 breast 29.7% | SW-620 colon 65.2% | MCF7 breast 20.5% | HCT-116 colon 34.3% | HCC-2998 colon 69.1% | KM12 colon 30%
active: RPMI-8226 leukemia 5.21% | T-47D breast 8.36% | MDA-MB-435 melanoma 9.04%

CC(CN)[C@@H]1CC[C@]2(CO)CC[C@]3(C)[C@H](CC[C@@H]4[C@@]5(C)CCC(N)C(C)(C)[C@@H]5CC[C@]43C)[C@@H]12 (stereo partly drawn)
active: SR leukemia -46.4% | RPMI-8226 leukemia -38.2% | OVCAR-8 ovarian -78.4% | OVCAR-5 ovarian -51.4% | OVCAR-4 ovarian -38.9% | OVCAR-3 ovarian -84.2% | HS 578T breast 4.39% | T-47D breast 6% | MDA-MB-435 melanoma -29.2% | SW-620 colon -75.7% | MCF7 breast -71.2% | HCT-116 colon -81.2% | HCC-2998 colon -77.5% | KM12 colon -73.5%
inactive: SK-OV-3 ovarian 103% | IGROV1 ovarian 62.2% | NCI/ADR-RES ovarian 53.6% | BT-549 breast 44.9%

O=C1OCC2=C1C(c1cccc(F)c1)c1cc3c(cc1N2CCO)OCO3 (stereo not drawn)
active: OVCAR-3 ovarian 2.41% | MDA-MB-435 melanoma -0.149%
inactive: SR leukemia 16.7% | RPMI-8226 leukemia 17.5% | OVCAR-8 ovarian 34.5% | OVCAR-5 ovarian 63.6% | OVCAR-4 ovarian 57.3% | SK-OV-3 ovarian 19.5% | IGROV1 ovarian 40% | HS 578T breast 17.8% | NCI/ADR-RES ovarian 25.4% | T-47D breast 21.3% | BT-549 breast 32.8% | SW-620 colon 15.8% | MCF7 breast 20% | HCT-116 colon 18.2% | HCC-2998 colon 77% | KM12 colon 25.3%

COc1cc(C(=O)/C=C/c2ccc(N3CCN(C)CC3)cc2)cc(OC)c1OC
inactive: SR leukemia 91.2% | RPMI-8226 leukemia 107% | OVCAR-8 ovarian 98% | OVCAR-5 ovarian 96.5% | OVCAR-4 ovarian 101% | SK-OV-3 ovarian 100% | IGROV1 ovarian 94.8% | OVCAR-3 ovarian 98.6% | HS 578T breast 94.3% | NCI/ADR-RES ovarian 95.2% | T-47D breast 95.8% | BT-549 breast 100% | MDA-MB-435 melanoma 95.5% | SW-620 colon 88% | MCF7 breast 96% | HCT-116 colon 104% | HCC-2998 colon 101% | KM12 colon 99.3%

CCN(CC)S(=O)(=O)c1ccc(S(=O)(=O)N2CCC[C@@H](C(=O)N3CCN(C(=O)OC(C)(C)C)CC3)C2)cc1
inactive: SR leukemia 31.7% | RPMI-8226 leukemia 53.7% | OVCAR-8 ovarian 63.3% | OVCAR-5 ovarian 102% | OVCAR-4 ovarian 26.1% | SK-OV-3 ovarian 90.5% | IGROV1 ovarian 86.1% | OVCAR-3 ovarian 73.5% | HS 578T breast 87.2% | NCI/ADR-RES ovarian 62% | T-47D breast 44.5% | BT-549 breast 61.5% | MDA-MB-435 melanoma 60.6% | SW-620 colon 80.4% | MCF7 breast 49.3% | HCT-116 colon 54.1% | HCC-2998 colon 89.6% | KM12 colon 76.9%

S=c1ssnc1-c1cccs1
inactive: SR leukemia 98.6% | RPMI-8226 leukemia 97.3% | OVCAR-8 ovarian 113% | OVCAR-5 ovarian 115% | OVCAR-4 ovarian 99.8% | SK-OV-3 ovarian 98.4% | OVCAR-3 ovarian 78.9% | HS 578T breast 46.6% | NCI/ADR-RES ovarian 97.2% | T-47D breast 92.6% | BT-549 breast 116% | MDA-MB-435 melanoma 83.9% | SW-620 colon 83.7% | MCF7 breast 91.6% | HCT-116 colon 89.4% | HCC-2998 colon 98.4% | KM12 colon 92.1%
active: IGROV1 ovarian -4.8%

N=c1sc(Cc2cc(Cl)ccc2Cl)cn1CC(=O)c1ccccc1
inactive: SR leukemia 27.4% | RPMI-8226 leukemia 70.4% | OVCAR-8 ovarian 62.6% | OVCAR-5 ovarian 47.8% | OVCAR-4 ovarian 56.5% | SK-OV-3 ovarian 67.9% | IGROV1 ovarian 35.6% | OVCAR-3 ovarian 45.4% | HS 578T breast 59.2% | NCI/ADR-RES ovarian 36% | T-47D breast 38.3% | BT-549 breast 68.8% | SW-620 colon 21.2% | MCF7 breast 32.3% | HCT-116 colon 26.1% | HCC-2998 colon 31.6% | KM12 colon 16.1%
active: MDA-MB-435 melanoma -41.5%

Cc1cscc(C)c1=S
inactive: SR leukemia 72.9% | RPMI-8226 leukemia 103% | OVCAR-8 ovarian 83.3% | OVCAR-5 ovarian 67.5% | OVCAR-4 ovarian 113% | SK-OV-3 ovarian 98.9% | IGROV1 ovarian 77% | OVCAR-3 ovarian 121% | HS 578T breast 122% | NCI/ADR-RES ovarian 71.1% | T-47D breast 96% | BT-549 breast 99.7% | MDA-MB-435 melanoma 104% | SW-620 colon 50.5% | MCF7 breast 59.4% | HCT-116 colon 61.2% | HCC-2998 colon 103% | KM12 colon 104%

C#CCOc1cccc(-c2ncc3cc(NC(=O)CCl)ccc3n2)c1
inactive: SK-OV-3 ovarian 76.8% | HS 578T breast 31.7% | KM12 colon 14.2%
active: SR leukemia -28.2% | RPMI-8226 leukemia -24.9% | OVCAR-8 ovarian 6.25% | OVCAR-5 ovarian -58.8% | OVCAR-4 ovarian -28.2% | IGROV1 ovarian -52.7% | OVCAR-3 ovarian -51.2% | NCI/ADR-RES ovarian 7.12% | T-47D breast -26.7% | BT-549 breast -49.3% | MDA-MB-435 melanoma 2.74% | SW-620 colon -58.3% | MCF7 breast -21.6% | HCT-116 colon -26.9% | HCC-2998 colon -7.49%

Cn1cc(/C=C2/C(=O)Nc3ccccc32)c2ccccc21
inactive: SR leukemia 94.9% | RPMI-8226 leukemia 60.5% | OVCAR-8 ovarian 95.5% | OVCAR-5 ovarian 106% | OVCAR-4 ovarian 86.2% | SK-OV-3 ovarian 90.4% | IGROV1 ovarian 85.1% | OVCAR-3 ovarian 90.2% | HS 578T breast 89.3% | NCI/ADR-RES ovarian 84.7% | T-47D breast 64.7% | BT-549 breast 88.4% | MDA-MB-435 melanoma 106% | SW-620 colon 102% | MCF7 breast 69.2% | HCT-116 colon 90.4% | HCC-2998 colon 98.2% | KM12 colon 14.8%

CCn1c2ccc(O)cc2c2c(C)c3c[n+](C(C)C)ccc3c(C)c21
active: T-47D breast -15.4% | BT-549 breast 9.02%
inactive: SR leukemia 11.9% | RPMI-8226 leukemia 27.8% | OVCAR-8 ovarian 37.6% | OVCAR-5 ovarian 83.6% | OVCAR-4 ovarian 43.2% | SK-OV-3 ovarian 89.8% | IGROV1 ovarian 50.8% | OVCAR-3 ovarian 19.5% | HS 578T breast 34.8% | NCI/ADR-RES ovarian 66.5% | MDA-MB-435 melanoma 28.5% | SW-620 colon 25.6% | MCF7 breast 17.8% | HCT-116 colon 37.3% | HCC-2998 colon 42.6% | KM12 colon 15%

CN(C)c1ccc(/C=C/C(=O)c2ccccc2)cc1
inactive: SR leukemia 25.1% | RPMI-8226 leukemia 76.4% | OVCAR-8 ovarian 93.1% | OVCAR-5 ovarian 113% | OVCAR-4 ovarian 101% | SK-OV-3 ovarian 96.9% | IGROV1 ovarian 99.2% | OVCAR-3 ovarian 90.2% | HS 578T breast 98.4% | NCI/ADR-RES ovarian 81.3% | T-47D breast 68.5% | BT-549 breast 81.3% | MDA-MB-435 melanoma 28.6% | SW-620 colon 63.5% | MCF7 breast 44.7% | HCT-116 colon 67.5% | HCC-2998 colon 97.5% | KM12 colon 51.4%

C/C(=C(/c1ccc(Cl)cc1)c1ccc(OCCCN(C)C)cc1)c1ccc(Cl)cc1
active: SR leukemia -2.36%
inactive: RPMI-8226 leukemia 55.6% | OVCAR-8 ovarian 96.1% | OVCAR-5 ovarian 101% | OVCAR-4 ovarian 104% | SK-OV-3 ovarian 120% | IGROV1 ovarian 85.7% | OVCAR-3 ovarian 86.3% | HS 578T breast 87.1% | NCI/ADR-RES ovarian 97.7% | T-47D breast 69.1% | BT-549 breast 111% | MDA-MB-435 melanoma 92.6% | SW-620 colon 64% | MCF7 breast 34.3% | HCT-116 colon 52.4% | HCC-2998 colon 101% | KM12 colon 79.9%

CCNCc1ccc(O)c2ncccc12
inactive: SR leukemia 19% | RPMI-8226 leukemia 24.2% | OVCAR-8 ovarian 23% | OVCAR-5 ovarian 64.7% | OVCAR-4 ovarian 17.8% | SK-OV-3 ovarian 27.9% | IGROV1 ovarian 46% | OVCAR-3 ovarian 37.7% | HS 578T breast 39.9% | NCI/ADR-RES ovarian 27.3% | T-47D breast 27.3% | BT-549 breast 40.8% | MDA-MB-435 melanoma 16.6% | SW-620 colon 33.1% | MCF7 breast 17.3% | HCT-116 colon 21.6% | HCC-2998 colon 45.9% | KM12 colon 29.2%

N#Cc1nc2c(S(=O)(=O)c3ccccc3)c(N)n(Cc3cccnc3)c2nc1C#N
inactive: SR leukemia 36.1% | RPMI-8226 leukemia 99.2% | OVCAR-8 ovarian 70.9% | OVCAR-5 ovarian 96.5% | OVCAR-4 ovarian 92.4% | SK-OV-3 ovarian 76.9% | IGROV1 ovarian 46.1% | OVCAR-3 ovarian 73.4% | HS 578T breast 59.5% | NCI/ADR-RES ovarian 94.6% | T-47D breast 58.6% | BT-549 breast 65.4% | MDA-MB-435 melanoma 94.9% | SW-620 colon 77.7% | MCF7 breast 91.3% | HCT-116 colon 98.2% | HCC-2998 colon 104% | KM12 colon 102%

O=S(=O)(c1ccccc1)N1CCCN(c2nc(-c3ccccc3)nc3nc(-c4ccccc4)oc23)CC1
inactive: SR leukemia 104% | RPMI-8226 leukemia 98.1% | OVCAR-8 ovarian 104% | OVCAR-5 ovarian 106% | OVCAR-4 ovarian 105% | SK-OV-3 ovarian 103% | IGROV1 ovarian 100% | OVCAR-3 ovarian 117% | HS 578T breast 116% | NCI/ADR-RES ovarian 104% | T-47D breast 99.4% | BT-549 breast 107% | MDA-MB-435 melanoma 102% | SW-620 colon 109% | MCF7 breast 90.8% | HCT-116 colon 89.5% | HCC-2998 colon 108% | KM12 colon 113%

From PubChem BioAssay (NCI)
